# Test results from ChEMBL document CHEMBL1201862, “PubChem BioAssay data set” (2004).
# Screen size: about 400,000 compounds; about 2,100 (0.53%) were called active. Roughly 14% stayed inconclusive and do not appear here. The rule behind the calls is not given here. What follows is part of a selection rich in actives, with near analogues and random picks from the rest.
# Target: Ataxin-2 (Homo sapiens) (UniProt Q99700)
# Experiment: qHTS for Inhibitors of ATXN expression.
# Format: functional
# Chain of Ataxin-2 (Homo sapiens) (Q99700 whole entry): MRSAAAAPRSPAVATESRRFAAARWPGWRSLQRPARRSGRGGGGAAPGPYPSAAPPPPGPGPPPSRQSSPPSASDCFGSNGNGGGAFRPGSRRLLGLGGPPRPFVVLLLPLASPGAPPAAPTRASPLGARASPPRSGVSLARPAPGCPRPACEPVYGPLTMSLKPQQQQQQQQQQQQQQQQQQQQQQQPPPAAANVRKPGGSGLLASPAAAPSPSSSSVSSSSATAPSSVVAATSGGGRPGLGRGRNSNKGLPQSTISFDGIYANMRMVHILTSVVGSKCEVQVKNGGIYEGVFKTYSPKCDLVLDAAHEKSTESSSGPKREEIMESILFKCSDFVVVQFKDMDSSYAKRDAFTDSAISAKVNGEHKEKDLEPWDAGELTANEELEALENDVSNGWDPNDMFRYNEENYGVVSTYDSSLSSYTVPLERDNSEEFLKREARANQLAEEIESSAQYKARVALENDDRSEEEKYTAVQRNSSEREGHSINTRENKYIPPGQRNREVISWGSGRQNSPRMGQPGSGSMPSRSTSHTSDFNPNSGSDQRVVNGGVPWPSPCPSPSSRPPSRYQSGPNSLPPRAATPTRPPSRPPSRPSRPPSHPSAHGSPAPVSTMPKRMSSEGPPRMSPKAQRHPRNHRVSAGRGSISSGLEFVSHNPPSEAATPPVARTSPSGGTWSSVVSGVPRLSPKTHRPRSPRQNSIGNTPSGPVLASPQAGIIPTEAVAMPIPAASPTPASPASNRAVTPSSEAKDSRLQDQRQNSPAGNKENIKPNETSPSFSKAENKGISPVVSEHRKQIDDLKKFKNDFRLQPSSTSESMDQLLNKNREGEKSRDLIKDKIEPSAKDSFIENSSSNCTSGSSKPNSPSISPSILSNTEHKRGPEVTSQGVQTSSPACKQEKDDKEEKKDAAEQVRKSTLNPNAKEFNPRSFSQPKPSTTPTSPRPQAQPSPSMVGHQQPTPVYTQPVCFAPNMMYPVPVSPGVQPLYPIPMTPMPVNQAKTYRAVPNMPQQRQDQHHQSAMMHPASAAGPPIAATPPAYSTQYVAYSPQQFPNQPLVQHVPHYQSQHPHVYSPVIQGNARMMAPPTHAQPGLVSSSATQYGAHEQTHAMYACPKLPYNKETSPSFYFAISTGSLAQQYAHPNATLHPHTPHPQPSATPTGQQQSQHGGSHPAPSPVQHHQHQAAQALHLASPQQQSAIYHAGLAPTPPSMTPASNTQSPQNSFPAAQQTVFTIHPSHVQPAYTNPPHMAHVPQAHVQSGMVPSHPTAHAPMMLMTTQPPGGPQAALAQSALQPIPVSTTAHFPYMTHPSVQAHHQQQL
row,SMILES,Potency
1,COc1ccc2noc3c2c1C(=O)c1ccccc1-3,39.8 µM (active)
2,NC(c1csc(NC(=O)Nc2cccc(C(F)(F)F)c2)n1)C1CCCCC1 (stereo not drawn),28.2 µM (active)
3,O=c1nc2n(CCO)c3ccccc3cc-2c(=O)[nH]1,inactive
4,CCCn1nc(NC(=O)c2ccco2)c2cc3ccc(C)cc3nc21,inactive
5,O=C(NCc1ccccc1Cl)C1CCN(S(=O)(=O)c2ccc(-n3cnnn3)cc2)CC1,inactive
6,O=C(COc1ccccc1C(=O)NCc1ccncc1)Nc1ccc(Br)cc1,inactive
7,Cc1ccc(NC(=O)/C(C#N)=C/c2cn(CC(=O)NCc3ccco3)c3ccccc23)cc1C,inactive
8,CCCC(=O)n1nc(-c2ccc(C)cc2)nc1NCc1ccco1,inactive
9,CN(/N=C/c1ccc(O)cc1O)c1nc(-c2ccccc2)cc(-c2ccccc2)n1,25.1 µM (active)
10,COc1cccc(NC(=O)CSc2nc3ccc(NC(=O)c4ccco4)cc3s2)c1,35.5 µM (active)
11,CCOC(=O)N1CCN(C(=O)CSc2nc(O)c3cnn(-c4ccc(C)cc4)c3n2)CC1,inactive
12,CC(C)c1ccc(O)c(C(=O)c2cnn(-c3ccccc3)c2)c1,inactive
13,CCOC(=O)c1c(CSc2ccccc2)n(C)c2cc(Br)c(OCC(O)CNC(CO)(CO)CO)cc12 (stereo not drawn),25.1 µM (active)
14,O=C(O)c1ccc(CN2C(=O)c3cccc4c([N+](=O)[O-])ccc(c34)C2=O)cc1,inactive
15,O=c1c2ccccc2nc(/C=C/c2ccc(O)cc2)n1CCc1ccccc1,inactive
16,Cc1nnc(N2CCCC(C(=O)Nc3cc(F)ccc3F)C2)c2nn(-c3ccccc3)c(C)c12 (stereo not drawn),35.5 µM (active)
17,CC(=O)Nc1scc(C)c1-c1nc2ccccc2s1,inactive
18,Cc1ccccc1CS(=O)(=O)Cc1ccc(C(=O)NCCCN2CC(C)CC(C)C2)o1 (stereo not drawn),8.91 µM (active)
19,Cn1c(=O)[nH]c(=O)c2c1nc(N1CCCCCC1)n2Cc1cccc2ccccc12,44.7 µM (active)
20,COc1cccc(-c2ccc3c(N)c(C(=O)c4ccc(F)cc4)sc3n2)c1,inactive
21,COc1ccc(CCN(Cc2cc3cc(C)ccc3nc2O)C(C)=O)cc1OC,inactive

row,SMILES,Potency
1,CCOC(=O)C1CCCc2c1[nH]c1ccc(Cl)cc21 (stereo not drawn),inactive
2,C=CCC[C@@H](Cc1ccc(F)cc1)C(=O)OC[C@@H]1CCCN1C(=O)[C@H](CC=C)CC(=O)N[C@H](CO)Cc1ccccc1,35.5 µM (active)
3,COc1ccc(-c2csc(NC(=O)c3c(C)noc3C)n2)cc1OC,inactive
4,CN1CCCN(C(=O)/C=C/c2ccc(Cl)cc2Cl)CC1,inactive
5,CCN(CC)c1ccc(/C=C(\C#N)C(=O)NCc2ccccc2)cc1,inactive
6,CCCn1c(O)nnc1SCC(=O)N1N=C2/C(=C/c3ccc(OC)cc3)CCCC2C1c1ccc(OC)cc1 (stereo not drawn),25.1 µM (active)
7,NNc1nc2cccnc2n(CCNc2ncc(C(F)(F)F)cc2Cl)c1=O,inactive
8,O=C(O)CN1C(=O)C2C3CCC(C3)C2C1=O (stereo not drawn),inactive
9,COc1cc2c(cc1OC)CN(Cc1cc(=O)n3c(-c4ccccc4)csc3n1)CC2,inactive
10,COc1ccccc1N1C(=O)C2C(C(=O)c3ccccc3)=NN(c3ccc(Br)cc3)C2C1=O (stereo not drawn),inactive
11,CCCN1CNc2c(c(=O)[nH]c(=S)n2CCc2ccccc2)C1,inactive
12,COc1ccc(CC(N)c2csc(NC(=O)Nc3ccc(C(C)C)cc3)n2)cc1 (stereo not drawn),39.8 µM (active)
13,CCOC(=O)c1cc2c(=O)n3ccccc3nc2n(Cc2ccco2)/c1=N/C(=O)c1ccc(OC)cc1OC,inactive
14,C#CCNC(=O)C[C@@H]1C[C@@]2(C(=O)OCC)CCCC=C2N(CCCCCCCC)C1=O,20 µM (active)
15,CCOc1ccc2nc3sc(C(=O)N4CCOCC4)c(N)c3cc2c1,inactive
16,CCOC(=O)c1c(NC(=O)C(NCCN(C)C)c2ccccc2)sc2c1CCCC2 (stereo not drawn),39.8 µM (active)
17,Cc1cc(Nc2ccc(F)cc2)n2c(nc3ccccc32)c1C#N,inactive
18,COC(=O)C1=CN(C)C=C(C(=O)OC)C1c1ccccc1Cl,inactive
19,O=C1CCCC(O)=C1C1C2=C(CCCC2=O)OC2=C1C(=O)CCC2,inactive
20,Cn1c(=O)n(Cc2ccc(Br)cc2)c2ccccc21,inactive
21,C=C1CC(COc2ccc3c(C)c(Cl)c(=O)oc3c2)(c2ccccc2)OC1=O (stereo not drawn),9.47 µM (active)

row,SMILES,Potency
1,COc1ccc2c(c1)C(=NNc1ccc(C(=O)O)cc1)c1cc(OC)ccc1-2,22.4 µM (active)
2,CC(=O)Nc1ccc(NS(=O)(=O)c2cc(-c3cnc(C4CC4)o3)ccc2C)cc1,inactive
3,NC(=O)c1nsc(C(=O)N(c2cccc(O)c2)C(C(=O)NC2CCCC2)c2ccc(Cl)cc2)c1N (stereo not drawn),inactive
4,Cc1ccc(C(=O)c2oc3ccccc3c2NC(=O)c2cc(-c3ccccc3O)[nH]n2)cc1,inactive
5,NC(=O)c1cc(S(=O)(=O)NCc2ccccc2)cs1,inactive
6,COC(=O)C1=NN(c2ccc(OC)cc2)C2C(=O)N(c3ccccc3OC)C(=O)C12 (stereo not drawn),inactive
7,O=CN(c1ccccc1)c1ccc2ccccc2c1,inactive
8,O=C(c1ccc([N+](=O)[O-])cc1)N1CCC(n2nnc3cc(F)ccc32)CC1,inactive
9,CCCOc1ccc(N2CC(C(=O)NCCc3ccc(OC)c(OC)c3)CC2=O)cc1 (stereo not drawn),inactive
10,COc1ccc2nc(C)cc(N/N=C/c3ccccc3)c2c1,31.6 µM (active)
11,COc1ccc(NC(=O)Cc2nnc(SCC(=O)NC3=NCCS3)n2C)cc1,inactive
12,CCOC(=O)c1cc2c(=O)n3ccccc3nc2n(Cc2ccco2)/c1=N/C(=O)c1cccc(OC)c1,inactive
13,O=c1cc(-c2ccccc2)c2cc(Cl)c3c(c2o1)CN(Cc1ccccc1)CO3,inactive
14,O=C(Nc1ccccc1)Nc1nc(-c2ccc(F)c(F)c2)cs1,inactive
15,Cn1c(C(=O)NCc2ccccn2)cc2c(=O)n3ccccc3nc21,inactive
16,CNC(=O)OCc1nc(SSC(C)(C)C)n(C)c1COC(=O)NC,23.8 µM (active)
17,COc1ccc2nc(Nc3ccccc3)sc2c1,inactive
18,CC(C)(C)c1ccc(/N=C2\SCC(=O)N2Cc2cccs2)cc1,inactive
19,CCOC(=O)c1cc2c(=O)n3cccc(C)c3nc2n(CCOC)/c1=N\C(C)=O,inactive
20,CCCCCCCCN1C(=O)[C@H](CC(=O)NCc2cccs2)C[C@@]2(C(=O)OCC)CCCC=C12,39.8 µM (active)
21,CC(C)Cc1nc2sc3c(SCC(N)=O)ncnc3c2c2c1CCC2,inactive
